Source: PubChem BioAssay AID1159580 (chemical genetic matrix, 2015)
Screen size: about 5,500 compounds; about 2,000 (36%) were called active. Roughly 18% stayed inconclusive and do not appear here. Rule as the data show it: active = normalized growth mostly below about 0.91 (no sharp cut-off); inconclusive = no clear call, values can overlap the other calls; inactive = mostly above about 0.92. The list shows a part of the results.

Assay: chemical genetic growth profiling, strain panel (AID 1159580);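 also: tested at 20 µM; growth read once vehicle control cultures reached saturation at 30 °C; 1 = growth at the plate median or of vehicle wells; lower values mean less growth of the strain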
Conditions: growth OD

Measured: normalized growth

Clc1ccc(COC(Cn2ccnc2)c2ccc(Cl)cc2Cl)cc1 (stereo unspecified)
active: S. cerevisiae deletion strains, locus YJR066W, strain TOR1, hits give low values 0.00125 | S. cerevisiae deletion strains, locus YJR075W, strain HOC1, hits give low values 0.0611 | S. cerevisiae deletion strains, locus YKL009W, strain mrt4, hits give low values 0.0921 | S. cerevisiae deletion strains, locus YKL068W, hits give low values 0.0732 | S. cerevisiae deletion strains, locus YKL085W, strain MDH1 (second series), hits give low values 0.0674 | S. cerevisiae deletion strains, locus YKL085W, strain MDH1, hits give low values 0.0674 | S. cerevisiae deletion strains, locus YKL160W, strain elf1, hits give low values 0.0682 | S. cerevisiae deletion strains, locus YKL190W, strain CNB1, hits give low values 0.0459 | S. cerevisiae deletion strains, locus YKR001C, strain vps1, hits give low values 0.0628 | S. cerevisiae deletion strains, locus YKR026C, strain gcn3, hits give low values 0.0617 | S. cerevisiae deletion strains, locus YKR091W, strain srl3, hits give low values 0.0578 | S. cerevisiae deletion strains, locus YLL001W, strain dnm1, hits give low values 0.0616 | S. cerevisiae deletion strains, locus YLL026W, hits give low values 0.0557 | S. cerevisiae deletion strains, locus YLL041C, strain sdh2, hits give low values 0.0556 | S. cerevisiae deletion strains, locus YLR027C, strain aat2, hits give low values 0.0535 | S. cerevisiae deletion strains, locus YLR039C, strain RIC1, hits give low values 0.0808 | S. cerevisiae deletion strains, locus YLR058C, strain SHM2, hits give low values 0.0475 | S. cerevisiae deletion strains, locus YLR102C, strain apc9, hits give low values 0.0627 | S. cerevisiae deletion strains, locus YLR113W, strain HOG1, hits give low values 0.128 | S. cerevisiae deletion strains, locus YLR221C, strain rsa3, hits give low values 0.0566 | S. cerevisiae deletion strains, locus YLR258W, strain gsy2, hits give low values 0.0569 | S. cerevisiae deletion strains, locus YLR262C, strain YPT6 (second series), hits give low values 0.0789 | S. cerevisiae deletion strains, locus YLR262C, strain YPT6, hits give low values 0.112 | S. cerevisiae deletion strains, locus YLR268W, strain sec22, hits give low values 0.0635 | S. cerevisiae deletion strains, locus YLR320W, strain mms22, hits give low values 0.139 | S. cerevisiae deletion strains, locus YLR330W, strain CHS5, hits give low values 0.0517 | S. cerevisiae deletion strains, locus YLR342W, strain FKS1 (second series), hits give low values 0.0624 | S. cerevisiae deletion strains, locus YLR342W, strain FKS1, hits give low values 0.0696 | S. cerevisiae deletion strains, locus YLR357W, strain rsc2, hits give low values 0.121 | S. cerevisiae deletion strains, locus YLR370C, strain arc18, hits give low values 0.0609 | S. cerevisiae deletion strains, locus YLR371W, strain rom2, hits give low values 0.0612 | S. cerevisiae deletion strains, locus YLR384C, strain iki3, hits give low values 0.0595 | S. cerevisiae deletion strains, locus YLR418C, strain cdc73, hits give low values 0.089 | S. cerevisiae deletion strains, locus YML016C, strain PPZ1, hits give low values 0.046 | S. cerevisiae deletion strains, locus YML032C, strain rad52, hits give low values 0.0629 | S. cerevisiae deletion strains, locus YML120C, strain ndi1, hits give low values 0.0559 | S. cerevisiae deletion strains, locus YML124C, strain tub3, hits give low values 0.06 | S. cerevisiae deletion strains, locus YMR058W, strain fet3, hits give low values 0.0614 | S. cerevisiae deletion strains, locus YMR078C, strain ctf18, hits give low values 0.0711 | S. cerevisiae deletion strains, locus YMR125W, strain sto1, hits give low values 0.0771 | S. cerevisiae deletion strains, locus YMR129W, hits give low values 0.0559 | S. cerevisiae deletion strains, locus YMR205C, strain PFK2, hits give low values 0.0917 | S. cerevisiae deletion strains, locus YMR223W, strain ubp8, hits give low values 0.0593 | S. cerevisiae deletion strains, locus YMR231W, strain pep5, hits give low values 0.125 | S. cerevisiae deletion strains, locus YMR263W, strain SAP30, hits give low values 0.055 | S. cerevisiae deletion strains, locus YMR307W, strain GAS1, hits give low values 0.123 | S. cerevisiae deletion strains, locus YNL067W, strain RPL9B, hits give low values 0.0483 | S. cerevisiae deletion strains, locus YNL071W, strain lat1, hits give low values 0.0586 | S. cerevisiae deletion strains, locus YNL128W, strain TEP1, hits give low values 0.0622 | S. cerevisiae deletion strains, locus YNL153C, strain GIM3, hits give low values 0.0497 | S. cerevisiae deletion strains, locus YNL183C, strain NPR1, hits give low values -0.00516 | S. cerevisiae deletion strains, locus YNL209W, strain ssb2, hits give low values 0.0633 | S. cerevisiae deletion strains, locus YNL233W, strain BNI4, hits give low values 0.0542 | S. cerevisiae deletion strains, locus YNL248C, strain rpa49, hits give low values 0.0786 | S. cerevisiae deletion strains, locus YNL250W, strain rad50, hits give low values 0.0799 | S. cerevisiae deletion strains, locus YNL271C, strain bni1, hits give low values 0.0793 | S. cerevisiae deletion strains, locus YNL298W, strain CLA4, hits give low values 0.0698 | S. cerevisiae deletion strains, locus YNL307C, strain MCK1, hits give low values 0.0676 | S. cerevisiae deletion strains, locus YNL322C, strain KRE1 (second series), hits give low values 0.067 | S. cerevisiae deletion strains, locus YNR049C, strain mso1, hits give low values 0.0571 | S. cerevisiae deletion strains, locus YNR052C, strain pop2, hits give low values 0.0609 | S. cerevisiae deletion strains, locus YOL006C, strain TOP1, hits give low values 0.104 | S. cerevisiae deletion strains, locus YOL012C, strain htz1 0.142 | S. cerevisiae deletion strains, locus YOL147C, strain pex11, hits give low values 0.0571 | S. cerevisiae deletion strains, locus YOR001W, strain rrp6, hits give low values 0.0678 | S. cerevisiae deletion strains, locus YOR061W, strain CKA2, hits give low values 0.0453 | S. cerevisiae deletion strains, locus YOR069W, strain VPS5, hits give low values 0.0468 | S. cerevisiae deletion strains, locus YOR070C, strain gyp1, hits give low values 0.0583 | S. cerevisiae deletion strains, locus YOR080W, strain dia2, hits give low values 0.0655 | S. cerevisiae deletion strains, locus YOR083W, strain WHI5, hits give low values 0.0646 | S. cerevisiae deletion strains, locus YOR106W, strain vam3, hits give low values 0.0717 | S. cerevisiae deletion strains, locus YOR136W, strain idh2, hits give low values 0.0693 | S. cerevisiae deletion strains, locus YOR144C, strain elg1, hits give low values 0.0562 | S. cerevisiae deletion strains, locus YOR184W, strain ser1, hits give low values 0.0649 | S. cerevisiae deletion strains, locus YOR231W, strain MKK1, hits give low values 0.119 | S. cerevisiae deletion strains, locus YOR265W, strain rbl2, hits give low values 0.0574 | S. cerevisiae deletion strains, locus YOR270C, strain vph1, hits give low values 0.104 | S. cerevisiae deletion strains, locus YOR290C, strain snf2, hits give low values 0.0649 | S. cerevisiae deletion strains, locus YOR316C, strain cot1, hits give low values 0.0595 | S. cerevisiae deletion strains, locus YPL051W, strain arl3, hits give low values 0.0626 | S. cerevisiae deletion strains, locus YPL078C, strain atp4, hits give low values 0.0787 | S. cerevisiae deletion strains, locus YPL106C, strain sse1, hits give low values 0.0958 | S. cerevisiae deletion strains, locus YPL240C, strain hsp82, hits give low values 0.0557 | S. cerevisiae deletion strains, locus YPL241C, strain CIN2, hits give low values 0.0472 | S. cerevisiae deletion strains, locus YPL256C, strain CLN2, hits give low values 0.127 | S. cerevisiae deletion strains, locus YPR119W, strain clb2, hits give low values 0.062 | S. cerevisiae deletion strains, locus YPR141C, strain kar3, hits give low values 0.0789 | S. cerevisiae deletion strains, locus YPR163C, strain tif3, hits give low values 0.0707 | S. cerevisiae deletion strains, locus YPR167C, strain met16, hits give low values 0.0615 | S. cerevisiae deletion strains, strain wtn01, hits give low values 0.0584 | S. cerevisiae strains, strain wild type, hits give low values 0.0556
